Inconclusive results are not listed. A call without a number means that no potency is given here. The source made the active and inactive calls. Calls follow the shape of the dose curve; as a rule, active = well fitted inhibition curve with a large enough effect; inconclusive = small, poorly fitted or top-dose-only effect; inactive = flat fitted curve, though single readings scatter.
System: CP260
Assay: qHTS profiling for inhibitors of Plasmodium falciparum proliferation (AID 504749); also: nearly all actives have a fitted effect of over 60% in size
Details: P. falciparum in erythrocytes, SYBR Green DNA, 72 h; series mostly up to 28.7 µM
Summary of the method: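 In a 72 h erythrocytic culture (37 C, humidified, 5% CO2) at 2.5% hematocrit and 0.3% starting parasitemia, compounds were tested; SYBR Green I in detergent lysis buffer stained parasite DNA overnight.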
Potency is read from the fitted curve at half-maximal effect.

| SMILES | Potency |
| --- | --- |
| CCCCCCCC/C=C\CCCCCCCC(=O)O | inactive |
| COC(F)(F)C(Cl)Cl | inactive |
| Nc1ncnc2c1ncn2[C@@H]1O[C@H](COP(=O)(O)OP(=O)(O)OP(=O)(O)O)[C@@H](O)[C@H]1O | inactive |
| Nc1c(N=Nc2ccc(-c3ccc(N=Nc4cc(S(=O)(=O)O)c5ccccc5c4N)cc3)cc2)cc(S(=O)(=O)O)c2ccccc12 | inactive |
| C#CCOc1ccc2c(C)cc(=O)oc2c1 | inactive |
| CC(O)CO (centres undefined) | inactive |
| COc1ccc2c3c1O[C@H]1C[C@@H](O)C=C[C@@]31CCN(C)C2 | inactive |
| O=S(=O)(O)O | inactive |
| CCCCCCCCCCCCCCCC(=O)OCC(COC(=O)CCCCCCCCCCCCCCC)OC(=O)CCCCCCCCCCCCCCC | inactive |
| O=C(O)CN(CCN(CC(=O)O)CC(=O)O)CC(=O)O | inactive |
| CCCCCCC(O)C/C=C/CCCCCCCC(=O)O (centres undefined) | inactive |
| C=CCSSSCC=C | inactive |
| CCC(=O)NCCC1CCc2ccc3c(c21)CCO3 (centres undefined) | inactive |
| C[C@@H]1CCC2[C@@H](C)[C@@H](O)O[C@@H]3O[C@@]4(C)CC[C@@H]1[C@@]23OO4 (some centres undefined) | 1.3 nM (active) |
| CCCCC/C=C\C/C=C\CCCCCCCC(=O)O | inactive |
| CCCC(=O)O[C@]1(C(=O)CCl)[C@H](C)C[C@@H]2[C@H]3CCC4=CC(=O)C=C[C@]4(C)[C@@]3(F)C(=O)C[C@@]21C | 2820 nM (active) |
| CCOc1ccc(N=Nc2ccc(N)cc2N)cc1 | inactive |
| NC(=O)c1ncn(C2OC(CO)C(O)C2O)n1 (centres undefined) | inactive |
| COCC(=O)Nc1cc(Sc2ccccc2)ccc1N=C(NC(=O)OC)NC(=O)OC | inactive |

Reference: PubChem BioAssay (NCATS)
